# Bioassay records deposited in PubChem by National Center for Advancing Translational Sciences (NCATS).
# D1 potentiator = enhances dopamine response at the human D1 receptor | P21728 | HEK293 TREx D1 cells, calcium flux, dopamine EC20 potentiation | potentiation, % at 10 µM | hit rate 0.036% among 360,000 | AID 504651; in the data active = potentiation above about 30%; note: 0% is about no effect
# Target sequence (P21728 whole entry, looked up): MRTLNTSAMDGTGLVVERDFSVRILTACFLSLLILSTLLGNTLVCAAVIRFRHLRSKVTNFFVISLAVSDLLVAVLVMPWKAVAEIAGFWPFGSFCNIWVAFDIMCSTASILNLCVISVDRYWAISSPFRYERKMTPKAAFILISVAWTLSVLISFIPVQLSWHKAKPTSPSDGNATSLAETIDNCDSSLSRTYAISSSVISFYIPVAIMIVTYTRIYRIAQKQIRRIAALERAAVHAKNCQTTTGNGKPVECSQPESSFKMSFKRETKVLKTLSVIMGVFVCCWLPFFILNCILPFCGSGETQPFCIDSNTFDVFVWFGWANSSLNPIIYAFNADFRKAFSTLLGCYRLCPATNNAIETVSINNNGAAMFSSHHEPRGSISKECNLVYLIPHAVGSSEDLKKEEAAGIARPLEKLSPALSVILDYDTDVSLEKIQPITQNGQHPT
# TRHR agonist = agonists of human TRH receptor; P34981; hit rate 0.18% among 360,000; activation, % at 2 µM; TRHR cells, calcium flux fluo-8, FDSS agonist mode; note: 0% is about no effect
#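 TRHR-expressing cells, plated overnight in medium with 10% serum, were loaded with fluo-8 calcium dye at room temperature. After a 10 s baseline, library compound was pin-added and calcium release was recorded kinetically (ex 480/em 530) as agonist response.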
# D1 antag = blocks dopamine activation of the human D1 receptor. P21728. HEK293 TREx D1 cells, calcium flux, dopamine EC80; stronger effect = lower value. activity change, negative = inhibition, % at 10 µM. hit rate 3.2% among 360,000. AID 504652; in the data active = activity change below about -30%; note: % is set by controls: 0 for no effect and ±100 for the full control effect
#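 Tetracycline-induced HEK293 Trex D1 cells, force-coupled to calcium, dye-loaded; compounds added and read 180 s, then EC80 dopamine added and calcium flux tracked kinetically another 180 s.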
# TRHR PAM = TRH receptor (human) allosteric enhancement | P34981 | TRHR cells, fluo-8 calcium fluorescence, EC20 TRH enhancement | hit rate 0.66% among 360,000 | enhancement, % at 2 µM; in the data active = enhancement above about 30%; note: 0% is about no effect
#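 Enhancer read-out: after compound pinning and an initial kinetic agonist-mode read, an EC20 of TRH (10 nM final) was injected and fluo-8 calcium signal (Ex 480/Em 530) followed at 1 s/cycle for 100 cycles in TRHR-expressing cells.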
# D1 ag = agonists of human D1 dopamine receptor; P21728; activation, % at 2 µM; AID 504660; hit rate 1% among 360,000; HEK293 T-REx D1 cells, calcium flux, agonist mode; note: 0% is about no effect
#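 Tetracycline-induced HEK293 TREx D1 cells, force-coupled to calcium signalling, were dye-loaded with a no-wash calcium kit. Compound was pin-added after a 10 s baseline. Fluorescence was read kinetically at 1 cycle/s for 180 s, with calcium rises flagged as agonism.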
# The depositor's hits bear a star; . = no result given. Sampled rows, rich in hits. Any-hit rate of the full collection: about 4.7%. Cut-off read from the data, not from the text of the source, unless noted: active = activation above about 30%; inactive = the rest.
SMILES,D1 potentiator,TRHR agonist,D1 antag,TRHR PAM,D1 ag
Cc1ccc(OCc2nc3ccccc3n2CCOc2ccc(Cl)cc2)cc1,0,4,15,-2,41*
O=C(OCn1ncc(Br)c(Br)c1=O)c1ccccc1Cl,-7,0,-10,-3,-3
N#Cc1ccc(C(=O)Nc2ccc3c(c2)N(C2CCCC2)C(=O)c2ccccc2S3)cc1,-2,1,3,5,7
O=S(=O)(c1ccccc1)N(CC(O)COc1ccccc1)c1ccccc1 (stereo not given),-9,1,-31*,17,3
Cc1cccc(N2C(=O)N(Cc3cc(=O)n4ccccc4n3)c3ccccc3S2(=O)=O)c1,3,0,-69*,7,0
CN(c1ccc(C(=O)Nc2ccccc2C(=O)N2CCCC2)cc1)S(C)(=O)=O,-7,0,-31*,16,1
O=S(=O)(c1ccc(Oc2ccc(Br)cc2)cc1)N1CCOCC1,-6,1,-32*,-6,15
CCOC(=O)N1CCN(C(=O)CCn2c(=O)[nH]c3ccsc3c2=O)CC1,-5,0,14,-5,3
COCCCNC(=O)Cn1ncc2c(=O)oc3ccccc3c21,-6,1,-30*,4,4
Cc1ccc(Sc2ccc(N3CCC(C(=O)Nc4ccc(C)c(F)c4)CC3)nn2)cc1,2,0,0,8,-1
CCCCCOc1ccc(CSC(=N)N)cc1[N+](=O)[O-],-1,5,35,9,56*
O=C(O)CC1c2ccccc2C=Cc2ccccc21,-6,0,-32*,-2,0
CCOc1ccc(C2=C/C(=C/c3cccnc3)C(=O)O2)cc1,-2,17,-14,-1,65*
Cc1ccc(NCC(=O)Nc2cccc(F)c2)cc1S(=O)(=O)N1CCCCCC1,11,1,-20,-12,8
Cc1ccc(N/C(N)=N/c2nc(C)cc(N3CCCCC3)n2)c(C)c1,-8,4,-99*,-16,16
Cc1cc(C(=O)COC(=O)c2ccc(O)cc2)c(C)n1-c1ccccc1F,-2,0,-30*,-9,6
CCOC(=O)c1ccc(NC(=O)Cn2cc(C(=O)c3ccc(Cl)cc3)c(=O)c3ccc(C)nc32)cc1,-3,2,-3,8,8
CCOC(=O)c1sc(NC(=O)CSc2n[nH]c(-c3ccncc3)n2)c(C#N)c1C,-4,-1,.,6,15
COc1ccc(NC(=O)CCC2CCCC2)cc1OC,-1,0,7,-2,2
O=C(NCCc1ccc(F)cc1)C(=O)NCC(c1cccs1)S(=O)(=O)c1cccs1 (stereo not given),-3,0,.,4,42*
C#Cc1ccc([C@@H]2C=C(C(=O)O)O[C@H](OCc3ccc(CO)cc3)C2)cc1,-6,-1,-39*,0,-3
CCN(CC)S(=O)(=O)c1ccc(-c2csc(=Nc3cccc(C(F)(F)F)c3)n2Cc2ccc3c(c2)OCO3)cc1,-5,-3,15,3,4
CCOC(=O)/C(=N\Nc1ncnc2ccccc12)c1ccc(C)cc1,-3,3,-2,-1,-1
CCOc1ccccc1-n1cc2c(c1-c1ccc(OC)cc1)c(=O)n(C)c(=O)n2C,0,-1,-1,2,-1
COc1cc(/C=N/N2C(=O)CSC2=S)cc(Br)c1O,3,20,-2,9,44*
SMILES,D1 potentiator,TRHR agonist,D1 antag,TRHR PAM,D1 ag
O=C(CN1c2ccccc2S(=O)(=O)c2ccccc21)Nc1ccccc1F,10,0,-6,-2,5
COc1cccc(N2CC(NC(=O)C(=O)c3c[nH]c4ccccc34)CC2=O)c1 (stereo not given),-3,0,-35*,-1,2
CCc1ccc(C(=O)c2cn(CC(=O)NCCc3ccccc3)c3nc(C)ccc3c2=O)cc1,-5,0,-2,-1,4
CCC(C)[C@H](N)c1nnc(SCc2ccc(Cl)c(Cl)c2)o1 (stereo not given in full),-3,-1,1,7,54*
OCC1(Cc2ccccc2)CCN(Cc2cnc(-c3ccc(Cl)cc3)nc2)CC1,-6,1,7,-2,8
CN(c1ccccc1)S(=O)(=O)c1ccc(Cl)c(C(=O)Nc2ccc(-c3nc4ccccc4[nH]3)cc2)c1,-10,0,-30*,4,5
Cc1ccc(C(C)(C)C)cc1S(=O)(=O)Nc1cccc(C(=O)N2CCN(c3ccccn3)CC2)c1,3,0,3,3,33*
C(=C\c1ccco1)/C1=NN(c2ccccc2)C(c2ccco2)C1 (stereo not given),-8,10,7,-2,45*
O=C(COc1ccc2ccccc2c1)Nc1ccc(Cc2ccncc2)cc1,-8,4,-34*,-6,27
CN(N)C(=S)NCc1ccccc1,-1,1,6,8,1
CCOc1ccc(C(c2c(O)cc(C)n(CCOC)c2=O)N2CCN(c3ccc(F)cc3)CC2)cc1 (stereo not given),-3,0,8,2,2
O=C(Nc1ccc(N2CCOCC2)cc1)C1(c2ccc(Cl)cc2)CCC1,-4,3,-3,-8,43*
CCOc1ccc(C(C)NC(=O)Nc2ccc(F)cc2F)cc1 (stereo not given),-1,1,-77*,-2,12
CCN(CC)CCOC(=O)c1ccc(NC(=O)CCCN2C(=O)/C(=C\c3cccs3)SC2=S)cc1,-21,6,-66*,-5,23
Cc1cccc(N2C(=O)CCSC23C(=O)N(Cc2ccc(F)cc2)c2ccccc23)c1 (stereo not given),-3,0,9,15,3
COc1ccc(/C=N/Nc2ccccc2C(=O)O)cc1Cn1cc([N+](=O)[O-])cn1,-10,0,-32*,0,1
Fc1cccc(CSc2ccc(-c3ccc4c(c3)OCO4)nn2)c1,-5,2,5,1,6
CCOc1ccc(-n2ccnc2SCC(=O)Nc2cc(C)ccc2C)cc1,-7,-1,-46*,1,-1
NC(=O)C1CCN(S(=O)(=O)c2ccccc2[N+](=O)[O-])CC1,1,0,3,2,1
O=C(CSc1ncccn1)N/N=C/c1cccc(OC2CSC2)c1,-10,0,-36*,-4,11
COc1ccc(N2C(=O)NC3CC2(C)Oc2ccccc23)cc1 (stereo not given),-7,1,-39*,-4,0
O=C(CCn1cncn1)N1CCCC(N2CCN(c3ccc(F)cc3)CC2)C1 (stereo not given),-8,1,10,19,1
CCCOC(=O)c1c(NC(=O)/C=C/c2cnn(C)c2C)sc(C(=O)OCC)c1C,18,0,-2,-4,4
Cc1cccc(N(C)C(=O)CCS(=O)(=O)c2ccc3c(c2)n(C)c(=O)c(=O)n3C)c1,-5,1,-32*,5,-1
COc1ccc(Nc2ccnc3ccccc23)cc1,-8,0,-43*,10,14
CCCCn1c(N)c(N(CC(C)C)C(=O)Cn2c(=O)oc3ccccc32)c(=O)[nH]c1=O,-2,0,-44*,-3,-4
